Assay outcomes as filed in PubChem BioAssay.
Compounds with a hit are over-represented: about 21% of the library has one in this group of screens.
SARS PLpro yeast: qHTS of Yeast-based Assay for SARS-CoV PLP; 330,000 tested, 0.19% active; Potency, µM (highest dose often 32.9 µM), for the others: top-dose activity, positive = growth rescue, actives largely listed as activators; S. cerevisiae expressing SARS-CoV PLpro, growth rescue; further: potency means the concentration at half of the fitted maximal effect; 0% is about no effect; nearly all actives have a fitted effect of over 55% in size
Pf growth 96h: Primary qHTS for delayed death inhibitors of the malarial parasite plastid, 96 hour incubation | AID 504834, 2011 | Potency, µM (top dose mostly 28.7 µM), for inactives: at the top dose activity change, negative = inhibition, hits mostly inhibitors | P. falciparum luciferase reporter growth, 96 h | 320,000 tested, 6.9% active; active means well fitted inhibition curve with a large enough effect; inconclusive means small, poorly fitted or top-dose-only effect, or another doubt; inactive means no such curve, though single readings can be large or run the other way; further: potency means the concentration at half of the fitted maximal effect; on the % scale 0 is the no-effect control and ±100 the full control effect
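Two-generation exposure (96 h) targets delayed-death phenotype. Reporter parasites carrying integrated firefly luciferase, in red cells at 2% hematocrit and 0.05% parasitemia final, kept at 37 C, 5% CO2; luminescence loss indicates inhibition.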
Pf growth 48h: Primary qHTS for delayed death inhibitors of the malarial parasite plastid, 48 hour incubation; P. falciparum luciferase growth in erythrocytes, 48 h; Potency, µM (top dose mostly 28.7 µM), for inactives: at the highest dose activity change, negative = inhibition, hits mostly inhibitors; 310,000 tested, 5.9% active; active means well fitted inhibition curve with a large enough effect; inconclusive means small, poorly fitted or top-dose-only effect, or another doubt; inactive means no such curve, though single readings can be large or run the other way; further: potency means the concentration at half of the fitted maximal effect; on the % scale 0 is the no-effect control and ±100 the full control effect
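Growth was read as firefly luciferase luminescence after a 48 h, 37 C, 5% CO2 exposure of compounds to reporter-bearing P. falciparum cultures (0.1% parasitemia, 2% hematocrit final) in Albumax-supplemented RPMI 1640.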
Cycloheximide cs: Cycloheximide Counterscreen for Small Molecule Inhibitors of Shiga Toxin; cell reporter, cycloheximide protein synthesis inhibition counterscreen; max response, %; 300,000 tested, 12% active; AID 2314, 2010; in the data active means max response mostly above about 13%, no sharp cut-off; inactive means mostly below about 14%; further: read at 38.3 µM for the half of the compounds with a filed dose; 0% is about no effect
Shiga toxin inh: A qHTS for Small Molecule Inhibitors of Shiga Toxin | Vero cells, Shiga toxin protein synthesis inhibition reporter | 290,000 tested, 9.2% active | inhibition, % at 38.7 µM | AID 2315, 2010; in the data active means inhibition mostly above about 28%, no sharp cut-off; inactive means mostly below about 43%; further: 0% is about no effect
NS1 function inh: qHTS Assay for Inhibitors of Influenza NS1 Protein Function | Potency, µM (highest dose often 46.1 µM), inactives show at the highest dose activity, positive = more growth | 270,000 tested, 0.4% active; further: potency means the concentration at half of the fitted maximal effect; actives are rising curves; nearly all actives have a fitted effect of over 50% in size
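In this qHTS, NS1 from influenza A is expressed in budding yeast, where it slows growth. Cells are switched from glucose to 2% galactose medium (pH 6.0, -URA), treated with compound, and growth recovery is read at OD600.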
An asterisk follows results filed as active; i = inactive; ? = inconclusive; . = not tested or not shown; [ ] = dose if it differs, or a comment. Unless noted, the call rests on the fitted dose curve.

SMILES	SARS PLpro yeast	Pf growth 96h	Pf growth 48h	Cycloheximide cs	Shiga toxin inh	NS1 function inh
O=C(Nc1cccc(-c2nnc(-c3ccco3)o2)c1)C(c1ccccc1)c1ccccc1	-2.5%	5.22µM*	.	-2.9	-6.4	-66.2%
CCOc1ccc(NCc2cccn2-c2nnc(N3CCC(C(=O)NCCCN4C(C)CCCC4C)CC3)s2)cc1 (stereo not drawn)	0.9%	-21.9%	?	9.3	17.2	-16.8%
COc1ccccc1-n1cnnc1SC(C)C(=O)NCC1CCCO1 (stereo not drawn)	-1.6%	0.5%	5.0%	.	.	.
Cc1cc(OCC(=O)N(C)C2CCCCC2)ccc1Cl	-2.7%	?	483.7%	24.6*	55.0	.
O=C(Cc1ccccc1)Nc1ccccc1C(=O)N1CCN(c2ccccc2)CC1	-1.9%	?	-20.7%	3.5	32.5	11.2%
CC(C)(C)NC(=O)CSc1nnc(-c2c[nH]c3ccccc23)o1	1.3%	?	?	28.3*	64.8*	11.9%
CCOC(=O)N1CCN(C(=O)c2oc3ccc(S(=O)(=O)N(CC)CC)cc3c2C)CC1	0.7%	-10.5%	5.22µM*	5.8	-4.4	-5.5%
Cc1c([N+](=O)[O-])cc(C(=O)Nc2ccc(NC(=O)c3ccco3)cc2)cc1[N+](=O)[O-]	-1.2%	4.1%	?	-5.1	-7.6	5.6%
Cc1ccccc1C1=Nn2c(nnc2-c2ccco2)SC1	-1.0%	15.9%	6.4%	-1.8	-1.6	-6.9%
COc1cc2c(cc1OC)C1O[C@](CCCCN3C(=O)c4ccccc4C3=O)(C2)OC2=C1C(=O)OC1(CCCCC1)C2	-0.8%[6.58 µM]	?	?	-2.3	i	23.2%
CCN(CC)C(=O)c1c(-c2ccccc2)oc2ccc(O)cc12	-0.1%	21.1%	?	-3.2	-12.5	-9.4%
COC(=O)c1cccc(C23CC4(C2)[C@H](CN(Cc2cccnc2)[C@@H]4c2ccccc2)C3c2ccccc2)c1 (stereo partly drawn)	-5.7%	5.86µM*	11.7µM*	1.3	-1.7	-1.9%
COc1ccc(CN2CCC(Oc3ccc(C(=O)NCc4ccccn4)cc3)CC2)c(F)c1	-1.0%	?	-16.2%	1.1	-13.7	-10.7%
CSCCCNC(=S)N1CCN(c2ccc(C(C)=O)cc2)CC1	-1.7%	11.7µM*	?	11.3	9.0	-2.1%
CSc1nc2sc3c(c2c(=O)n1CC(C)C)CC(C)(C)OC3	2.0%	33.4%	39.1%	-2.0	-12.5	0.6%
O=C(Cc1ccccc1[N+](=O)[O-])N1CCc2ccccc2C1	-2.0%	1.17µM*	0.0%	15.3*	50.6	-4.8%
COc1cccc(/C=C2/CN(C)CC3=C2OC(N)=C(C#N)C3c2cccc(OC)c2)c1 (stereo not drawn)	-5.4%	?	13.1µM*	-1.3	1.5	4.1%
COC(=O)Nc1nnc(/C=C/c2ccc(OC)cc2)s1	-27.1%	52.7%	120.6%	57.7*	96.1*	-1.0%
CN(C(=O)CSc1nnc(-c2c[nH]c3ccccc23)n1C1CC1)C1CCS(=O)(=O)C1 (stereo not drawn)	0.6%[6.58 µM]	?	-11.5%	.	.	.
COc1ccc(/C=C2/NC(=O)N(CC(=O)Nc3cccc(C)c3)C2=O)cc1O	1.0%	1.8%	10.1%	-2.2	-12.5	1.8%
Oc1ccc(/C=N/Nc2ccnc3cc(Cl)ccc23)c(O)c1O	22.5%	?	?	-7.0	23.6	5.8%
COc1ccc(C(C(=O)NC(C)(C)C)N(C(=O)Cn2nnc3ccccc32)c2cccc(C(C)=O)c2)cc1O (stereo not drawn)	0.0%	-5.6%	-5.5%	0.4	-3.0	5.9%
Cc1noc(C)c1COc1ccc(C(=O)OCC(=O)Nc2ccc(S(N)(=O)=O)cc2)cc1	-13.5%	1.7%	-1.3%	.	.	.
CCCOc1cccc(C(=O)NC(=S)Nc2cccc(NC(=O)c3ccccc3Cl)c2)c1	-5.3%	2.94µM*	1.6%	4.0	-12.9	?
O=C(COC(=O)c1ccc(O)cc1)Nc1ccc(Cl)cc1	-0.1%	-4.1%	?	31.5*	52.3	-3.2%
SMILES	SARS PLpro yeast	Pf growth 96h	Pf growth 48h	Cycloheximide cs	Shiga toxin inh	NS1 function inh
COc1ccc(-c2cc3ccccc3n2CC(O)CN2CCN(CCO)CC2)cc1 (stereo not drawn)	-7.5%	?	.	-1.9	-16.9	-2.3%
Cc1nn(Cc2c(F)c(F)c(F)c(F)c2F)c(C)c1NC(=O)c1ccc(COc2ccc(Cl)cc2Cl)o1	-34.0%	?	-8.8%	-2.4	3.7	24.1%
Cc1ccc(-c2cc(C(=O)Nc3cnn(C45CC6CC(CC(C6)C4)C5)c3)no2)cc1	4.1%	-7.3%	?	-5.1	-7.7	4.0%
CCC1CCCCN1C(=O)CCc1nnc(Cc2c[nH]c3ccccc23)o1 (stereo not drawn)	-0.9%	?	-26.6%	9.3	30.8*	5.4%
Cc1ccc(NC(=O)c2ccc(S(=O)(=O)N3CCCCC3)cc2)cc1	-4.8%	11.7µM*	?	0.3	-13.3	0.2%
CCOc1cc(C(=O)NC(C)C2CCCO2)cc(OCC)c1OCC (stereo not drawn)	0.1%	11.7µM*	40.7%[1.15 µM]	-3.9	-8.1	0.4%
O=S(=O)(NCCCCNS(=O)(=O)c1c(F)cccc1F)c1ccc2c(c1)OCCO2	1.0%	?	42.3%	-5.2	-6.0	.
CN(C(=O)COC(=O)c1ccccc1OCc1ccc(Cl)cc1)c1c(N)n(Cc2ccccc2)c(=O)[nH]c1=O	-4.3%	?	?	.	.	.
C=C1CC2C(CC[C@]3(C)C(=O)CCC23)[C@]2(C)C=CC(=O)C=C12 (stereo partly drawn)	.	13.5µM*	?	.	.	.
N#Cc1ccc[n+](CC(=O)c2ccc(Cl)cc2)c1	-2.9%	7.38µM*	-2.8%	-2.7	13.6	9.0%
CCOC(=O)CSc1ccc(C(=O)Nc2ccc(OC)cc2)cn1	-1.1%	22.6%	21.0%	1.4	1.8	-1.6%
CCCc1c(C(=O)N2CCN(c3ccccc3OC)CC2)cnn1-c1ccccc1	-1.5%	-15.4%	-22.4%	0.3	20.2	-5.7%
O=C(N/N=C/c1ccc([N+](=O)[O-])cc1)c1cccs1	0.2%	0.0%	48.0%	34.3*	31.2	1.0%
CN(C)C(CNC(=O)c1c(F)cccc1Cl)c1ccco1 (stereo not drawn)	0.0%	61.3%	11.6%	-3.3	-8.9	9.2%
CCN1CCN(c2nnc(-c3ccc(C)cc3)c3ccccc23)CC1	1.0%	30.8%	12.8%[0.00184 µM]	-3.2	-7.1	-0.1%
